Screens as filed in PubChem.
dFosB activator: activators of delta FosB homodimer, primary screen, biochemical, fluorescence polarization, TAMRA-CDK5 oligo, single point. AID 493131, 2011. 340,000 compounds, 0.99% hits. activation, % at 25 µM. Protein FosB (Mus musculus), P13346. purified delta FosB; percent of positive-control signal above neutral wells;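 active means mean activation above about 17%, with every replicate also reaching it, limit read from the data, passing the limit was not always enough; inconclusive means only one of the two conditions met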
A1 inh: caspase 3/7 activation in MEF A1-2A-BIM cells, primary screen, A1 inhibitor project, cell-based, luminescence, HTS | 330,000 compounds, 0.066% hits | caspase activation, % (test concentration not listed) | AID 2462, 2010 | Caspase-Glo 3/7 luminescence, 3 h; percent of clofoctol response, vehicle zero;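 active means over half of replicate activation scores above 10%, or exactly half above 10 with the replicate mean above 10; inconclusive means replicate mean below 10 yet half the replicates above 10; inactive means over half of replicates below 10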
Beta2AR agonist: beta2AR agonists driving receptor internalization, primary screen, cell-based, FAP fluorogen, flow cytometry | Beta-2 adrenergic receptor (Homo sapiens), P07550 | Am2.2-beta2AR cells | response, % (test concentration not listed) | 340,000 compounds, 0.43% hits | AID 504454, 2011;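 active means response above a set limit, near 3 SD of response in nonfluorescent compounds, cut at about 42% in these data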
Target sequence (P07550 whole entry, looked up): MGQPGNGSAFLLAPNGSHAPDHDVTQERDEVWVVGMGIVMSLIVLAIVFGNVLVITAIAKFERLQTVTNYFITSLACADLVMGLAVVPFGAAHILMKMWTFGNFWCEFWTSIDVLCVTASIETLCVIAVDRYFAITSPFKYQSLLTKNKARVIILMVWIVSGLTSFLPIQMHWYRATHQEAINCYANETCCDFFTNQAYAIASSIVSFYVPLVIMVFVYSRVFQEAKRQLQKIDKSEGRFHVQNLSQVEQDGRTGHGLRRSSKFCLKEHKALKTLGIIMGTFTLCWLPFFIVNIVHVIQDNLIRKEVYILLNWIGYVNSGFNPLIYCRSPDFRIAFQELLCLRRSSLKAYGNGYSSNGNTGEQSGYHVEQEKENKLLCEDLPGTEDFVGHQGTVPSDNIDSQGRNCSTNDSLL
Dyrk1A ADPGlo: rat Dyrk1A kinase inhibitors, primary screen, biochemical, single point, plate reader. inhibition, % at 12.5 µM. Dual specificity tyrosine-phosphorylation-regulated kinase 1A (Rattus norvegicus), Q63470. ADP-Glo luminescence, NFATc1 peptide. 310,000 compounds, 0.43% hits; in the data active means inhibition above about 50%
Beta2AR ag CP1: beta2AR agonists via receptor internalization, confirmation, cell-based, FAP fluorogen, flow cytometry, single point, cherry pick 1 | shares compounds with Beta2AR agonist | Am2.2-beta2AR cells, FAP surface receptor; stronger effect = lower value | percent response (surface receptor), % at 10 µM | 1,100 compounds, 25% hits | AID 540358, 2011;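 active means surface receptor percent response at or below 58%, roughly 3 SD from nonfluorescent compounds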
FAP fluor counter: flagged in Am2.2 fluorescence counterscreen for beta-2AR agonists. shares compounds with Beta2AR agonist. Am2.2 cells, FAP fluorogen flow cytometry; stronger effect = lower value. calls only at 10 µM. 1,100 tested, under 10 active;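 active means percent response below a set limit in fluorescence channel 1 and below 50% in channel 8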
Hits are given with their value; i = inactive; ? = inconclusive; nt = not tested or not shown. Sampled rows, rich in hits. Any-hit rate of the full collection: about 1.6%.

SMILES	dFosB activator	A1 inh	Beta2AR agonist	Dyrk1A ADPGlo	Beta2AR ag CP1	FAP fluor counter
COC(=O)c1sc(NC(=O)c2ccc3c(c2)OCO3)c(C#N)c1C	i	nt	i	i	nt	nt
Cc1cc(S(=O)(=O)N2CCOCC2)ccc1OCC(=O)Nc1ccc(F)cc1	i	i	i	i	i	i
CCOc1cc(CNCCc2ccc(S(N)(=O)=O)cc2)ccc1OCc1ccccc1	i	i	i	i	i	i
CNC(=S)N/N=C(\C)c1ccc(Cl)s1	i	i	i	i	i	i
CCCNC(=O)c1cc(S(=O)(=O)N2CCc3ccccc32)ccc1F	i	i	i	i	nt	nt
CCn1cc(C(=O)O)c(=O)c2cc(F)c(N3CCN(S(=O)(=O)c4ccc(NC(C)=O)cc4)CC3)cc21	i	i	56	i	i	i
O=C1OC(c2ccccc2)(c2ccc(O)cc2)c2ccccc21 (stereo not drawn)	i	nt	43	i	i	i
CN(CC(=O)N1CCN(c2ccc(F)cc2)CC1)S(=O)(=O)c1ccc(F)cc1	i	i	i	i	i	i
CCCc1cc(Nc2cccc(OCC)c2)n2ncnc2n1	i	i	49	i	i	i
COC(=O)c1sccc1NC(=O)CSCCc1ccccn1	i	i	i	i	nt	nt
COc1ccccc1Nc1nc(NCc2ccco2)c2ccccc2n1	nt	i	i	nt	i	i
COc1ccc(-c2cc(C(F)(F)F)n3nc(C(=O)O)cc3n2)cc1OC	i	i	52	i	i	i
O=C(OCC(=O)N1CCCC1)c1ccccc1C(=O)c1ccccc1	i	i	i	i	i	i
Cc1ncc(CN2CCCC(C(=O)Nc3ccc(-c4cccc(F)c4)cc3)C2)s1 (stereo not drawn)	i	i	51	i	25	i
CCOC(=O)CSc1nnc(CNc2ccc(Cl)cc2)n1-c1ccccc1	i	i	108	i	i	i
O=C(NC1CCc2ccccc21)c1cc(COc2cncc(Cl)c2)on1 (stereo not drawn)	i	i	i	i	i	i
Cc1cccc(C)c1NC(=O)CN1CCN(CCCC(c2ccc(F)cc2)c2ccc(F)cc2)CC1	i	nt	i	i	i	i
CC(=O)Nc1ccc(C(=O)OCC(=O)NCc2cccs2)cc1	i	i	i	nt	nt	nt
O=C(NC(=S)NCc1ccccc1Cl)c1cccs1	i	i	i	i	nt	nt
Cc1cc(S(=O)(=O)N2CCOCC2)ccc1OCC(=O)Nc1ccc(F)c(Cl)c1	i	i	i	i	i	i
COc1ccc(S(=O)(=O)N2CCC(C(=O)NC3CC3)CC2)cc1OC	i	i	i	i	nt	nt
CCCCCCCCCn1c2c(c(=N)c3c1CCC3)CCCC2	i	nt	80	i	i	i
CC(C)Cc1ccc(C(=O)Nc2ccc(Cc3ccncc3)cc2)o1	i	i	i	i	nt	nt
COc1ccc2oc(=Nc3cc(F)ccc3F)c(C(N)=O)cc2c1	i	i	i	i	nt	nt
CCCCN(C(=O)c1ccc(NC(=O)C(C)C)cc1)c1ccccc1	i	i	95.1	i	20.4	i
SMILES	dFosB activator	A1 inh	Beta2AR agonist	Dyrk1A ADPGlo	Beta2AR ag CP1	FAP fluor counter
COc1cccc(OC)c1OC(=O)c1ccccc1	i	nt	i	i	nt	nt
COc1ccc(NC(=O)NNC(=O)COc2ccc3ccccc3c2)cc1OC	i	i	i	i	nt	nt
O=C(c1cc(-c2ccc(Cl)cc2)n(-c2cc(Cl)ccc2Cl)n1)N1CCOCC1	i	i	62	i	i	i
Cc1ccc(NC(=O)c2cc(N3C(=O)C=CC3=O)ccc2Cl)cc1C	i	i	78.8	i	i	i
Cc1cc(NC(=O)COC(=O)C2CCC(=O)N2)c([N+](=O)[O-])cc1C (stereo not drawn)	i	i	i	nt	nt	nt
Cc1ccc(-c2c(C(=O)N/N=C/c3ccoc3)nnn2-c2nonc2N)cc1	i	i	i	i	nt	nt
Cc1c(Cl)cccc1N1C(=O)C(N2C(=O)c3cccc([N+](=O)[O-])c3C2=O)C1c1cccs1 (stereo not drawn)	i	i	51.9	i	i	i
COc1ccc(NS(=O)(=O)c2cc(NC(=O)CNC(=O)c3ccc(C)s3)ccc2Cl)cc1	i	i	i	i	nt	nt
S=c1nc2ccccc2c2nc(-c3ccccc3)[nH]n12	i	i	i	i	nt	i
CCOC(=O)N1CCN(Cc2c(F)cccc2F)CC1	i	i	51	i	i	i
O=C(Nc1ccc2oc(-c3ccc4ccccc4c3)nc2c1)c1ccc2c(c1)OCCO2	i	i	43	i	20	i
Cc1csc(C(=O)O)c1NC(=O)c1c(Cl)cccc1Cl	i	i	i	i	nt	nt
COc1ccc(-c2nc(NC(=O)c3cc(C(C)(C)C)nn3C)sc2C)cc1	i	i	i	i	i	i
NC(=O)CC(NC(=O)Cc1ccc(Cl)cc1)c1ccc(NCCCN2CCCC2=O)c([N+](=O)[O-])c1 (stereo not drawn)	i	?	i	i	i	i
O=C(CSc1nnc(-c2ccncc2)n1Cc1ccco1)N1c2ccccc2Sc2ccc(Cl)cc21	i	i	84.7	i	6.7	i
COc1ccc(C(=O)COC(=O)CCN2C(=O)C3C4C=CC(C5CC45)C3C2=O)cc1 (stereo not drawn)	i	i	i	i	nt	nt
CN(C(=O)c1ccc(NC(=O)Cc2cccc(NC(=O)C3CCN(C(=O)C4CCCCC4)CC3)c2)cc1)C1CCCC1	i	i	54	i	i	i
O=C1c2ccccc2C(=O)c2[nH]c(=O)[nH]c21	i	i	i	i	nt	nt
O=C1OC(c2ccccc2)(c2ccccc2)c2ccccc21	i	nt	56	i	i	i
COc1ccccc1NC(=O)c1cc2c(CO)cnc(C)c2oc1=Nc1ccccc1	i	i	i	i	nt	nt
O=C(OCN1C(=O)c2ccccc2C1=O)c1cccnc1SC(F)F	i	i	i	i	nt	nt
Cc1cc(C(=O)Nc2ccc(Br)cc2)cs1	i	i	i	i	nt	nt
COc1ccc(CNCCC(c2ccc(OC)cc2)c2ccccc2OC)cc1 (stereo not drawn)	i	i	i	i	i	i
Cn1c(=N)n(CC(=O)c2ccc(F)cc2)c2ccccc21	i	i	i	nt	nt	nt
CCN1C(=O)/C(=C\C=C\c2ccccc2[N+](=O)[O-])SC1=S	i	nt	i	i	nt	nt
CC(=O)CSc1ccc(-c2nc3cc(C)c(C)cc3[nH]2)cn1	i	i	i	i	nt	nt
O=C(O)CCCC(=O)OCc1c(-c2ccccc2)ncc2ccccc12	i	i	i	i	nt	nt
CN(C(=O)c1ccc(NC(=O)Cc2cccc(NC(=O)C3CCN(C(=O)C4CCC4)CC3)c2)cc1)C1CC1	i	nt	i	i	i	i
COc1ccc(-c2nc3c4ccccc4ccn3c2CN2CCOCC2)cc1OC	i	i	53	i	41	i
C=CCn1c(-c2ccc(Cl)cc2)c[nH]c1=S	i	i	nt	i	i	i
